# In PubChem BioAssay AID651640 (Broad Institute, 2012):
# Values joined by “and” are separate entries in the source; they are usually repeats but may differ in a detail not shown here. Identical values can stand only once. Hit rate of the full screen: of about 350,000 compounds, about 6,000 (1.7%) were called active. Not shown: some 5% with an inconclusive outcome. This is one part of a sample in which actives are shown more often than they occur. No stated cut-off is given here; in the data, active means CPE inhibition above about 20% (passing the limit was not always enough); inconclusive means no clear call, values can overlap the other calls; tested in BHK-21 cells. A structure can be active in one record and inactive in another.
# Assay: protection of cells from dengue 2 killing – plate reader, single concentration, primary screen (AID 651640);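 further: 0% = median of neutral control wells and 100% = median of positive control wells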
# Conditions: DENV2-infected cells, cytopathic effect rescue, at 9.99 µM, stronger effect = higher value
row,Compound,CPE inhibition
1,Cc1noc(C)c1S(=O)(=O)Nc1ccc2c(c1)CC(=O)N([C@@H](C)CO)C[C@H](C)[C@H](CN(C)C(=O)Nc1ccccc1)O2,-4.97% (inactive)
2,C[C@H](CO)N1C[C@H](C)[C@@H](CN(C)S(=O)(=O)c2ccccc2)Oc2ccc(NC(=O)Nc3ccc(F)cc3)cc2CC1=O,13.5% (inactive)
3,CCNC(=O)C[C@H]1CC[C@@H]2[C@H](COc3ccc(NC(=O)Nc4cccc(Cl)c4)cc3C(=O)N2C)O1,3% (inactive)
4,CCOC(=O)[C@]12CCC=C1N(Cc1ccco1)C(=O)[C@H](CC(=O)N1CCSCC1)C2,-4% (inactive)
5,CC(C)CC#Cc1ccc([C@@H]2[C@@H](CO)N3C(=O)CN(C(=O)c4cnccn4)C[C@@H]23)cc1,-1.01% (inactive)
6,CCc1ccc2c(c1)NC(=O)C2(C)Cc1ccc(OC(F)(F)F)cc1 (stereo unspecified),48.3% (active)
7,COc1ccc2c3c(n(C)c2c1)[C@H](CO)N(C(=O)CC1CC1)CC31CCN(Cc2nccs2)CC1,-5.74% (inactive)
8,Cc1noc(C)c1NC(=O)N(C)C[C@H]1Oc2ccc(NS(=O)(=O)c3ccc(Cl)cc3)cc2CC(=O)N([C@H](C)CO)C[C@@H]1C,-8.56% (inactive)
9,C[C@@H]1CN([C@@H](C)CO)C(=O)c2cc(C3=CCCC3)cnc2O[C@H]1CN(C)C(=O)c1ccccn1,1.01% (inactive)
10,CCCNC(=O)N1[C@H](CO)[C@@H]2c3ccccc3N(C(=O)C3CCOCC3)C[C@@H]21,9.68% (inactive)
11,Cc1noc(C)c1S(=O)(=O)N(C)C[C@@H]1OCCCC[C@H](C)Oc2ccc(NC(=O)Nc3ccc4c(c3)OCO4)cc2C(=O)N([C@H](C)CO)C[C@H]1C,27.1% (active)
12,CNC[C@@H]1Oc2c(NC(=O)Nc3ccc(F)cc3)cccc2C(=O)N([C@@H](C)CO)C[C@@H]1C,0.246% (inactive)
13,COc1ccc(Cn2cc(CN3CCS(=O)(=O)N(Cc4ccc(-c5cccc(Cl)c5)cc4)C(C)C3=O)nn2)cc1 (stereo unspecified),3.05% (inactive)
14,O=C([C@H]1[C@H](CO)[C@H]2Cn3c(ccc(C4=CCCC4)c3=O)[C@@H]1N2C(=O)c1ccncc1)N1CCCCC1,-10.6% (inactive)
15,COc1ccc(S(=O)(=O)Nc2ccc3c(c2)C(=O)N([C@@H](C)CO)C[C@H](C)[C@H](CN(C)S(=O)(=O)c2c(C)noc2C)OCCCC[C@@H](C)O3)cc1,36% (active)
16,C[C@H]1CN([C@@H](C)CO)S(=O)(=O)c2ccc(C3=CCCC3)cc2O[C@H]1CN(C)C(=O)Nc1ccc2c(c1)OCO2,-1.69% (inactive)
17,O=C(N[C@H]1CC[C@H](CCNS(=O)(=O)c2ccc(F)cc2)O[C@H]1CO)C1CCC1,0.0715% (inactive)
18,C/C=C/c1cccc(-c2nc(C(=O)NCCN3CCCCC3)cc3c2[C@@H](CCO)N([S@](=O)C(C)(C)C)C3)c1,8.26% (inactive)
19,COc1ccc(CCNC(=S)N2CCN(S(=O)(=O)c3ccc(F)cc3)CC2)cc1,53.1% (active)
20,CO[C@H]1CN(C)C(=O)c2ccc(NC(=O)c3cccc(F)c3)cc2OC[C@H](C)N(CC2CC2)C[C@@H]1C,-4.07% (inactive)
21,CO[C@H]1CN(C)C(=O)c2ccc(NC(C)=O)cc2OC[C@H](C)N(CC2CC2)C[C@@H]1C,-14.7% (inactive)

row,Compound,CPE inhibition
1,CO[C@H]1CN(C)C(=O)c2ccc(NS(C)(=O)=O)cc2OC[C@H](C)N(C(=O)C2CCC2)C[C@H]1C,-2.45% (inactive)
2,CC(C)C(=O)Nc1ccc2c(c1)C(=O)N(C)[C@@H]1CC[C@@H](CC(=O)NCCc3ccccc3)O[C@H]1CO2,19% (inactive)
3,O=C(C[C@H]1CC[C@@H]2[C@H](COC[C@H](O)CN2Cc2ccccc2F)O1)NC1CCC1,-4.44% (inactive)
4,NC(=O)c1ccc(Nc2ccc3nonc3c2[N+](=O)[O-])cc1,-0.407% (inactive)
5,Cc1ccc(S(=O)(=O)N2C[C@]3(O)C[C@@H]4C(=O)N(c5ccccc5)C(=O)[C@@H]4C[C@]3(OC(=O)NC3CC3)C2)cc1,0.334% (inactive)
6,CN1C(=O)c2cc(NC(=O)C3CCOCC3)ccc2OC[C@@H]2O[C@@H](CC(=O)NCC3CC3)CC[C@@H]21,-9.75% (inactive)
7,COc1cccc(CNC(=O)CCN2C(=S)NC(C)(C)CC2C)c1 (stereo unspecified),8.33% (inactive)
8,CN(C)CC(=O)N1CC2(C1)[C@H](c1ccccc1)[C@@H](CO)N2C(=O)C1CCCCC1,-1.45% (inactive)
9,CNC[C@H]1Oc2cc(C#Cc3ccccc3)ccc2S(=O)(=O)N([C@@H](C)CO)C[C@@H]1C,10.6% (inactive)
10,O=C(C[C@H]1CC[C@@H]2[C@H](COC[C@@H](O)CN2C(=O)Nc2cccc(F)c2)O1)NCc1ccccc1F,0.633% (inactive)
11,CC=Cc1ccc2n(c1=O)C[C@@H]1[C@@H](CO)[C@H](C(=O)NCCc3ccccc3)N(C(C)=O)[C@H]21 (mixture of isomers),-2.04% (inactive)
12,O=C(NCC[C@H]1CC[C@@H](NC(=O)C2CC2)[C@H](CO)O1)c1ccc(F)cc1,-2.58% (inactive)
13,C[C@@H]1CN([C@@H](C)CO)C(=O)c2cc(-c3cncnc3)cnc2O[C@@H]1CN(C)C(=O)c1ccccc1F,16.7% (inactive)
14,O=C(C[C@@H]1C[C@@H]2c3cc(NC(=O)CC4CC4)ccc3O[C@@H]2[C@@H](CO)O1)NCCN1CCCCC1,1.09% (inactive)
15,CCOC(=O)c1cccc(NC(=O)CCOc2ccccc2)c1,-0.064% (inactive)
16,COc1ccc(C#Cc2cnc3c(c2)C(=O)N([C@@H](C)CO)C[C@H](C)[C@@H](CN(C)C(C)=O)O3)cc1,2.83% (inactive)
17,COc1ccc(CN(C)C[C@@H]2Oc3ccc(NC(=O)Nc4ccc(OC)cc4)cc3C(=O)N([C@H](C)CO)C[C@H]2C)cc1,-3.17% (inactive)
18,C[C@@H]1CN([C@@H](C)CO)C(=O)Cc2cc(NC(=O)Cc3ccccc3)ccc2O[C@H]1CN(C)Cc1ccc(C(=O)O)cc1,-5.69% (inactive)
19,COc1cc([C@H](Cc2ccccc2)NC(C)=O)oc(=O)c1,23.5% (active)
20,COc1ccc(S(=O)(=O)Nc2cccc3c2O[C@@H](CN(C)C(=O)Nc2cccc4ccccc24)[C@H](C)CN([C@@H](C)CO)C3=O)cc1,-9.92% (inactive)
21,C[C@@H]1CN([C@H](C)CO)C(=O)c2cccc(NC(=O)Nc3ccccc3)c2O[C@@H]1CN(C)C(=O)NC1CCCCC1,-11% (inactive)

row,Compound,CPE inhibition
1,C[C@H]1CCCCO[C@H](CN(C)Cc2ccc(C(F)(F)F)cc2)[C@@H](C)CN([C@@H](C)CO)C(=O)c2cc(NC(=O)C3CCCCC3)ccc2O1,-17.3% (inactive)
2,COc1ccc(NC(=O)N(C)C[C@H]2OCCCC[C@H](C)Oc3ccc(NC(=O)NC4CCCCC4)cc3C(=O)N([C@@H](C)CO)C[C@@H]2C)cc1,76.4% (active)
3,CC(C)NC(=O)N1[C@@H]2c3ccc(-c4ccc(F)cc4)c(=O)n3C[C@@H]2[C@@H](CO)[C@@H]1C(=O)N1CCOCC1,69.3% (active)
4,CC(=O)c1c(N2CCN(c3ccc(F)cc3)CC2)nc(=S)n(-c2ccccc2)c1C,46.2% (active)
5,COc1ccccc1NC(=O)N1CC(=O)N2[C@H](CO)[C@H](c3ccc(C#Cc4ccccc4)cc3)[C@H]2C1,8.69% (inactive)
6,O=C(CSc1ncnc2sccc12)N1CCN(C(=O)c2cccs2)CC1,2.68% (inactive)
7,COc1cccc(-c2ccc(C3[C@H]4CNC[C@@H]3N4C(=O)Nc3ccc(F)cc3)cc2)c1 (stereo partly specified),-1.4% (inactive) and 18.6% (inactive)
8,COc1ccccc1C(=O)NCCC(=O)NN1C(=O)NC2(CCCCC2)C1=O,0.164% (inactive)
9,COc1cccc(NC(=O)CN(C)C(=O)Cc2ccc(Cl)cc2Cl)c1,-4.12% (inactive)
10,O=C(CN1CCC(O)(c2cccc(C(F)(F)F)c2)CC1)NCCc1ccccc1,24.3% (active)
11,O=C(/C=C/c1ccc2c(c1)OCCO2)c1ccc(O)cc1,-0.309% (inactive)
12,CCCNC(=O)C[C@H]1CC[C@H]2[C@@H](COC[C@H](O)CN2C(=O)Nc2c(C)noc2C)O1,40.9% (active)
13,COc1ccccc1-c1cn(CC[C@@H]2CC[C@H](NC(=O)c3ccccc3F)[C@H](CO)O2)nn1,4.94% (inactive)
14,CN(C)CC(=O)N[C@@H]1CC[C@@H](CCn2cc(C3CC3)nn2)O[C@H]1CO,13.8% (inactive)
15,C[C@@H]1CN([C@@H](C)CO)C(=O)Cc2cc(NC(=O)CCCCCC(=O)Nc3ccccc3N)ccc2O[C@H]1CN(C)Cc1ccc(Cl)c(Cl)c1,35.5% (active)
16,CO[C@@H]1CN(C)C(=O)c2ccc(NC(=O)C3CC3)cc2OC[C@H](C)N(C(C)=O)C[C@H]1C,7.67% (inactive)
17,C[C@H](CO)N1C[C@H](C)[C@@H](CN(C)C(=O)c2cnccn2)Oc2ncc(Br)cc2C1=O,17.4% (inactive) and 62.5% (active)
18,C[C@H](CO)N1C[C@H](C)[C@H](CN(C)Cc2ccc(-c3ccccc3)cc2)Oc2ccc(NS(=O)(=O)c3ccccc3)cc2C1=O,0.672% (inactive)
19,CCCNC(=O)Nc1ccc2c(c1)C(=O)N(C)[C@H]1CC[C@H](CC(=O)NCC3CCCCC3)O[C@@H]1CO2,7.7% (inactive)
